Data taken from PubChem BioAssay.
Activity calls are given as the source filed them.

Experiments:
[1] = tested on: Wnt5a (protein binding on small-molecule microarray); test: small molecules binding Wnt5a protein – biophysical, small-molecule microarray, 635/667 nm fluorescence, primary screen (AID 1142); details: 635 nm fluorescence, higher = more signal;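 also: fluorescence read at 667 nm with signal to noise per printed feature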
[2] = ATP-based viability of Huh7 replicon cells – cell-based, CellTiter-Glo luminescence, basal, 48 h, cytotoxicity control for HCV replication inhibitor project, primary screen (AID 1143); details: higher = more signal, called active from +8 up or from −8 down;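 also: Huh7 hepatoma cells carrying a hepatitis C replication reporter with no stimulus; test concentration not given here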
[3] = basal CRE-LacZ reporter activity in PC12 – cell-based, unstimulated, primary screen (AID 1145); details: no forskolin, luminescence, 4.5 h, higher = more signal, called active from +8 up or from −8 down
[4] = forskolin-driven CRE-LacZ activity in PC12 – cell-based, CRE-LacZ reporter, forskolin-stimulated, primary screen (AID 1146); details: luminescence, 4.5 h, higher = more signal, called active from +8 up or from −8 down;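 also: PC12 cells with 6xCRE LacZ reporter stimulated by forskolin 10 µM; beta-galactosidase reporter signal reflecting CREB driven transcription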
[5] = target: Streptavidin (Streptomyces avidinii) (UniProt P22629); test: compounds binding control protein streptavidin – biophysical, small-molecule microarray, 635/667 nm fluorescence, artefact control for SMM compound annotation, primary screen (AID 1147); details: higher = more signal;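 also: signal reflects streptavidin binding to arrayed compounds as a control protein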
Sequence of Streptavidin (Streptomyces avidinii) (P22629 whole entry, looked up): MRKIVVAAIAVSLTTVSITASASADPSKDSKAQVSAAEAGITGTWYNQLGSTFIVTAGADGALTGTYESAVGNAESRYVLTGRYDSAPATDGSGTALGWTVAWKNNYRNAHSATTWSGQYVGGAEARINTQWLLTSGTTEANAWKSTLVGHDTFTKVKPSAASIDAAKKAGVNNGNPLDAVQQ

[6] = probe aInhba binding on compound microarray – biochemical, small-molecule microarray, 635/667 nm fluorescence, primary screen (AID 1148); details: higher = more signal;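 also: score merges 667nm spot fluorescence with signal-to-noise for antibody binding to printed compounds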
Torsin-1A (Homo sapiens) [7] = target: Torsin-1A (Homo sapiens) (UniProt O14656); test: TOR1A wild-type binding on microarray – cell lysate, small-molecule microarray, lysate, 635/667 nm, primary screen (AID 1149); details: COS7 hTOR1A-WT lysate, 635 nm fluorescence, higher = more signal
Sequence of Torsin-1A (Homo sapiens) (O14656 whole entry, looked up): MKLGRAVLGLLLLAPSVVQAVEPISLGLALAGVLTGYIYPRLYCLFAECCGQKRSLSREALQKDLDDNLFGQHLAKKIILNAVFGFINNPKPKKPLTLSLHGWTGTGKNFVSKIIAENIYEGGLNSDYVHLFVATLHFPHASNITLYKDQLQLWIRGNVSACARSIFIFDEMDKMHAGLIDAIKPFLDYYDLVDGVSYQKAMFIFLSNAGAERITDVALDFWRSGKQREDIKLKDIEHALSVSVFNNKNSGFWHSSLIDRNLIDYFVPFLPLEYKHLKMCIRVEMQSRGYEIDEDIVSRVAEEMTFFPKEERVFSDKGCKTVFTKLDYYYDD

Torsin-1A (Homo sapiens) [8] = target: Torsin-1A (Homo sapiens) (UniProt O14656); test: torsin A mutant lysate binding on microarrays – cell lysate, small-molecule microarray, COS7 lysate, 635/667 nm fluorescence, primary screen (AID 1150); details: COS7 hTOR1A mutant lysate, 635 nm fluorescence, higher = more signal;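 also: score pools 667 nm emission and signal to noise measuring lysate protein binding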
[9] = tested on: Sonic hedgehog protein (Shh); test: Sonic hedgehog microarray binding compounds – biochemical, small-molecule microarray, 635/667 nm fluorescence, primary screen (AID 1151); details: 635 nm fluorescence, higher = more signal;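 also: Shh protein binding to compounds spotted on small-molecule microarray slides; score combines spot fluorescence intensity with signal-to-noise across triplicate slides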
[10] = optical density shifts of acrAB sulA E. coli – strain DRC41, OD650, 48 h, E. coli filamentation inducer project, primary screen (AID 1152); details: higher = more signal, called active from +8 up or from −8 down;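 also: E. coli MC1000 strain DRC41 lacking acrAB efflux pump and sulA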
[11] = probe aLefty1 binding on compound microarray – biochemical, small-molecule microarray, 635/667 nm fluorescence, primary screen (AID 1153); details: higher = more signal;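 also: score merges spot fluorescence with signal-to-noise ratio from the scanned slide images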
[12] = plasmodial surface anion channel blockers, osmotic lysis – cell-based, P. falciparum Indochina, OD700, 1 h, primary screen (AID 1154); details: P. falciparum Indochina infected RBC osmotic lysis, higher = more signal, called active from +8 up or from −8 down
[13] = plasmodial surface anion channel blockers, osmotic lysis – cell-based, P. falciparum Indochina, OD700, 2 h, primary screen (AID 1155);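 also: lysis reports solute entry through the parasite surface anion channel PSAC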; details: P. falciparum Indochina infected erythrocytes, higher = more signal, called active from +8 up or from −8 down
[14] = changes in parasitized red cell lysis, either direction – P. falciparum Indochina, OD700, 3 h, PSAC antagonist project, primary screen (AID 1156); details: P. falciparum-infected erythrocytes, osmotic lysis, higher = more signal, called active from +8 up or from −8 down
[15] = plasmodial surface anion channel blockers, osmotic lysis – cell-based, P. falciparum Indochina, OD700, 18 h, primary screen (AID 1157); details: P. falciparum Indochina infected erythrocytes, osmotic lysis OD700, 18 h; higher = more signal, called active from +8 up or from −8 down
[16] = S6 kinase pathway phospho-S6 level changes – cell-based, A549, cytoblot, luminescence, serum-stimulated, primary screen (AID 1158); details: 5 h, higher = more signal;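 also: serum-stimulated A549 lung adenocarcinoma cells; signal is phosphorylated S6 detected by cytoblot immunostaining with HRP secondary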
[17] = target: NADPH oxidase 2 (Homo sapiens) (UniProt P04839); test: compounds shifting NOX2 Amplex Red fluorescence – cell-based, HEK293-NOX2, PMA-stimulated, NOX inhibitor project, primary screen (AID 1159); details: 45 min, higher = more signal, called active from +8 up or from −8 down; also: test concentration not given here
Sequence of NADPH oxidase 2 (Homo sapiens) (P04839 whole entry, looked up): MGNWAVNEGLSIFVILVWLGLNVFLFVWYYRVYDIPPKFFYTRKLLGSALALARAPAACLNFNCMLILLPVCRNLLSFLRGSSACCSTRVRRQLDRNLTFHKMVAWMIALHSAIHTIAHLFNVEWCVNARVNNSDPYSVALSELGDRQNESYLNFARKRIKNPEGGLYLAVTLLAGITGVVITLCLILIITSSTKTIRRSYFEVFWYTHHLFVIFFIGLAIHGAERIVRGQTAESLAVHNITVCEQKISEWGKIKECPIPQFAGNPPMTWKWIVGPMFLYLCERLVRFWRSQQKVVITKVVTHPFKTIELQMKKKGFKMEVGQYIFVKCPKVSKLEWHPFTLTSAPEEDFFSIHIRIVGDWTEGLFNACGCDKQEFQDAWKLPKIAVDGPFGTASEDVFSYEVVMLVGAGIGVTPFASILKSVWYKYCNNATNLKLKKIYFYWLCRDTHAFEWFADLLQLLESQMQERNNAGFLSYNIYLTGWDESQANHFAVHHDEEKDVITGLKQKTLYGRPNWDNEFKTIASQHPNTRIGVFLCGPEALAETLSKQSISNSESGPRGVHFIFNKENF

[18] = target: NADPH oxidase 4 (Homo sapiens) (UniProt Q9NPH5); test: compounds shifting NOX4 Amplex Red fluorescence – cell-based, HEK293-NOX4, tetracycline-induced, NOX inhibitor project, primary screen (AID 1160); details: HEK293-NOX4, Amplex Red H2O2 fluorescence, 45 min; higher = more signal, called active from +8 up or from −8 down
Sequence of NADPH oxidase 4 (Homo sapiens) (Q9NPH5 whole entry, looked up): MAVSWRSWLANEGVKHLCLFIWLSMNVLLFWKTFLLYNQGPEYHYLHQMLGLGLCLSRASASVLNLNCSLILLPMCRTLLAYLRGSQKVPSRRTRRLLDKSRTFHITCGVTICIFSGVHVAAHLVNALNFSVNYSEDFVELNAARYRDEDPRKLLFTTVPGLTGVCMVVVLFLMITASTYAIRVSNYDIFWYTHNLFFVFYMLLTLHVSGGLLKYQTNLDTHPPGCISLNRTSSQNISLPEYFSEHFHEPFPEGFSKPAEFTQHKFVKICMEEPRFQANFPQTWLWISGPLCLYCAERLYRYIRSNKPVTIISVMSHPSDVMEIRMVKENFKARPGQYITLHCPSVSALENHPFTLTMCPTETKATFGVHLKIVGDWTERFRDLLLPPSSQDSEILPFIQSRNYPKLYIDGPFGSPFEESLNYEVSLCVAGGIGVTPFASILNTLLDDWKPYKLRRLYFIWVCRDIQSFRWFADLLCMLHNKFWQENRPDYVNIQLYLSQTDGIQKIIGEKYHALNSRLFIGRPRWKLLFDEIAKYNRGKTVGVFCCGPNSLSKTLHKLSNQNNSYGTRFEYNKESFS

[19] = target: NADPH oxidase 5 (Homo sapiens) (UniProt Q96PH1); test: compounds shifting NOX5 Amplex Red fluorescence – cell-based, HEK293-NOX5, NOX inhibitor project, primary screen (AID 1161); details: HEK293-NOX5, ionomycin, 45 min, higher = more signal
Sequence of NADPH oxidase 5 (Homo sapiens) (Q96PH1 whole entry, looked up): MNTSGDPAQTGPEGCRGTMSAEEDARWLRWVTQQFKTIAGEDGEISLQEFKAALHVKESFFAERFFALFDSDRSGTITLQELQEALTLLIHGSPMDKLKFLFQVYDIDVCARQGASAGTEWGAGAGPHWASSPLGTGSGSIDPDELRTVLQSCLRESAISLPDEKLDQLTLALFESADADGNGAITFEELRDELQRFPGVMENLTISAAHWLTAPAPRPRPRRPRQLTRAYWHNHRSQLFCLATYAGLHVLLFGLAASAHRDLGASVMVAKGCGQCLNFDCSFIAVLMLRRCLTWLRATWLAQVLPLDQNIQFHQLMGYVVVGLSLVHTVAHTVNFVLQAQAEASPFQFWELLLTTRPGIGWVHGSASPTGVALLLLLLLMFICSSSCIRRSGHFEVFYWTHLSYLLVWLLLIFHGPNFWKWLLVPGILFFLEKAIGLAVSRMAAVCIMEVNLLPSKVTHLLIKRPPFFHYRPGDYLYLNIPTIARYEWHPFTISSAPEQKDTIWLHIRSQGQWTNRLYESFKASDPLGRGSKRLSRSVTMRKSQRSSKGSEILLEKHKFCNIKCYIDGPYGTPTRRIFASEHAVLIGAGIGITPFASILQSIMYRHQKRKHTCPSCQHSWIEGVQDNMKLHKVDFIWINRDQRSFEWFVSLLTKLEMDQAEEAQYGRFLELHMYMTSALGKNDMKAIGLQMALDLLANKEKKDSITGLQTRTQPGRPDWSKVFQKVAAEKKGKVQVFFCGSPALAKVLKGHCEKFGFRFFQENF

[20] = compound effects on lung adenocarcinoma cell viability – A549, calcein-AM fluorescence, 48 h, basal, profiling panel (AID 1162); details: higher = more signal; also: test concentration not given here

SMILES	composite z-score [1]	z-score [2]	z-score [3]	z-score [4]	composite z-score [5]	composite z-score [6]	composite z-score (Torsin-1A (Homo sapiens) [7])	composite z-score (Torsin-1A (Homo sapiens) [8])	composite z-score [9]	z-score [10]	composite z-score [11]	z-score [12]	z-score [13]	z-score [14]	z-score [15]	z-score [16]	z-score [17]	z-score [18]	z-score [19]	z-score [20]
C=C(CCCC)/C(=C/C[C@@H](OC(=O)c1ccncc1)c1ccc(OCCO)cc1)c1cnc2ccccc2c1	0.826	-1.93 (inactive)	13.4 (active)	-0.929 (inactive)	1.72	0.108	0.546	0.653	2.1	1.21 (inactive)	0.199	26.2 (active)	9.47 (active)	1.54 (inactive)	1.39 (inactive)	-0.175	-1.06 (inactive)	-1.43 (inactive)	-0.922	0.4
CCN(CC)c1ccc(N2CC=CC34O[C@@H]5C=CCOC(=O)[C@@H]5[C@H]3C(=O)N(C(C)CO)[C@@H]4C2=O)cc1 (stereo not given in full)	-0.701	-0.269 (inactive)	0.195 (inactive)	0.188 (inactive)	-1.27	-0.123	-1.08	-0.641	-0.903	1.55 (inactive)	0.121	0.0295 (inactive)	0.447 (inactive)	0.976 (inactive)	0.255 (inactive)	-0.153	0.126 (inactive)	0.197 (inactive)	0.871	0.271
COCCOC(=O)N1C(=O)[C@@]2(c3cc(C#CCCO)ccc31)[C@H](c1ccccc1OCCO)N1[C@H](c3ccccc3)[C@H](c3ccccc3)OC(=O)[C@H]1[C@@H]2C(=O)NC[C@H](O)c1ccccc1	0.142	-4.1 (inactive)	1.42 (inactive)	-1.44 (inactive)	0.506	0.209	1.94	0.552	1.56	2.96 (inactive)	-0.0222	3.88 (inactive)	0.965 (inactive)	0.673 (inactive)	0.442 (inactive)	2.31	1.59 (inactive)	1.52 (inactive)	-0.0153	2.07
CC(C)[C@@H](C(=O)O)n1cc(-c2ccccn2)nn1	-0.267	0.715 (inactive)	-0.201 (inactive)	0.159 (inactive)	0.62	0.202	0.417	0.567	0.673	2.01 (inactive)	-0.0559	-0.0828 (inactive)	0.0486 (inactive)	0.322 (inactive)	0.0401 (inactive)	0.0264	-0.847 (inactive)	0.242 (inactive)	-0.24	-0.137
COC(=O)C1=CC(c2ccc(CO)cc2)=CC(C2CC2)N(C)C=C1C(=O)OC (stereo not given)	0.138	-3.85 (inactive)	-0.195 (inactive)	-1.75 (inactive)	0.226	0.203	-0.017	1.04	-0.154	2.75 (inactive)	0.223	7.02 (inactive)	0.548 (inactive)	-2.7 (inactive)	-0.382 (inactive)	3.99	-1.7 (inactive)	-0.0178 (inactive)	-1.69	0.981
O=C1c2ccccc2[C@](Cc2ccccc2I)(C(=O)O)[C@H](c2ccc(CO)cc2)N1Cc1ccccc1Cl	0.0716	-1.86 (inactive)	-0.0888 (inactive)	-0.873 (inactive)	0.414	0.112	0.252	1.01	0.0948	1.76 (inactive)	0.122	4.07 (inactive)	-0.442 (inactive)	0.477 (inactive)	-1.07 (inactive)	1.21	1.35 (inactive)	0.57 (inactive)	2.39	1.32
CO[C@H]1O[C@H](CO)[C@@H](OC(=O)CCc2ccccc2)[C@@H]2OC(=O)[C@H](Cc3ccccc3)C/C=C/C[C@@H](Cc3ccccc3)C(=O)O[C@@H]12	-0.221	-3.09 (inactive)	-0.552 (inactive)	-1.18 (inactive)	-0.804	-0.179	0.0387	0.0489	-0.214	2.35 (inactive)	-0.243	6.07 (inactive)	0.389 (inactive)	-1.06 (inactive)	-1.83 (inactive)	0.939	1.59 (inactive)	1.26 (inactive)	0.751	1.38
COc1ccc([Si](C)(C)[C@H]2[C@H](CC(=O)N3Cc4ccccc4C[C@H]3CO)O[C@@]3(C(=O)N(Cc4cccc(N5C(=O)COc6ccccc65)c4)c4ccccc43)[C@@H]2C)cc1	0.283	-3.87 (inactive)	3.47 (inactive)	-1.86 (inactive)	0.22	-0.0986	0.562	0.212	2	0.578 (inactive)	-0.0035	3.46 (inactive)	1.76 (inactive)	1.69 (inactive)	1.04 (inactive)	0.0515	-1.37 (inactive)	-0.307 (inactive)	-2.34	0.486
CC(C)C[C@@H]1NC(=O)[C@H]2C[C@@H](C(=O)NCCCC[N+](C)(C)C)[C@@H](c3cccc(OCCO)c3)N2C1=O	0.223	-1.01 (inactive)	-0.26 (inactive)	-1.21 (inactive)	-0.429	-0.1	2.05	0.629	2.03	0.512 (inactive)	-0.243	2.25 (inactive)	-1.73 (inactive)	-2.51 (inactive)	-2.05 (inactive)	0.251	-1.8 (inactive)	-0.815 (inactive)	-1.49	1.01
O=C1c2ccccc2C(=O)c2cc([C@H]3Oc4ccccc4S(=O)(=O)N4CCC[C@@H]34)ccc21	-0.0879	-4.31 (inactive)	4.29 (inactive)	-1.21 (inactive)	-0.615	-0.0079	-0.474	-0.122	-0.441	3.11 (inactive)	-0.0625	8.47 (active)	0.452 (inactive)	0.544 (inactive)	-1.29 (inactive)	1.1	0.0288 (inactive)	-1.18 (inactive)	0.489	0.326
CCOC(=O)C[C@H]1[C@H](OC(=O)c2ccc(C(=O)c3ccccc3)cc2)[C@@H](NC(=O)Cc2ccc(OC)cc2)c2cc(OCCCO)ccc2N1C(=O)Cc1ccc(OC)cc1	0.296	-0.69 (inactive)	2.14 (inactive)	-0.899 (inactive)	0.598	-0.122	0.226	0.413	0.697	1.89 (inactive)	0.357	4.37 (inactive)	-0.625 (inactive)	0.0901 (inactive)	-1.14 (inactive)	1	0.676 (inactive)	0.79 (inactive)	1.52	2.13
COCCOC(=O)N1C(=O)[C@@]2(c3cc(C#CCNC(N)=O)ccc31)[C@H](C(=O)NC[C@H](O)c1ccccc1)[C@H]1C(=O)O[C@H](c3ccccc3)[C@H](c3ccccc3)N1[C@@H]2c1ccc(O)cc1	0.226	-1.19 (inactive)	-1.02 (inactive)	-0.899 (inactive)	0.0489	-0.128	0.397	0.393	0.746	2.05 (inactive)	-0.196	0.532 (inactive)	-1.33 (inactive)	0.527 (inactive)	-1.55 (inactive)	1.57	1.46 (inactive)	0.692 (inactive)	0.776	0.834
C/C=C/[C@@H](CCn1cc(CCO[Si](C(C)C)(C(C)C)C(C)C)nn1)[Si](C)(C)c1ccc(OC)cc1	-0.569	-3.19 (inactive)	3.29 (inactive)	-1.01 (inactive)	-1.27	-0.39	-0.72	0.741	-0.526	0.415 (inactive)	-0.315	0.305 (inactive)	0.0452 (inactive)	-0.606 (inactive)	-1.92 (inactive)	2.96	-0.937 (inactive)	0.0135 (inactive)	-0.497	1.74
COCCCNC(=O)[C@@]1(C)c2ccccc2C(=O)N(Cc2cc(F)cc(C(F)(F)F)c2)[C@H]1c1ccc(CO)cc1	-0.0509	-0.914 (inactive)	-0.0512 (inactive)	-0.883 (inactive)	-0.624	-0.38	0.891	-0.439	-1.16	1.7 (inactive)	-0.279	1.13 (inactive)	0.459 (inactive)	0.0539 (inactive)	0.0567 (inactive)	0.0396	0.184 (inactive)	-1.4 (inactive)	0.42	-0.0292
C=CCN1C(=O)[C@@]2(O[C@@H](CCn3cc(CCO)nn3)[C@H]([Si](C)(C)c3ccc(OC)cc3)[C@H]2C)c2cc(NC(=O)c3ccc(OC)cc3)ccc21	0.315	-2.79 (inactive)	12.8 (active)	-2.29 (inactive)	0.441	0.0497	0.558	0.437	1.4	0.596 (inactive)	0.0789	12.1 (active)	2.03 (inactive)	1.1 (inactive)	0.742 (inactive)	0.157	-0.282 (inactive)	1.45 (inactive)	0.367	-0.0183
CCOC(=O)C[C@H]1[C@H](OC(=O)c2cc3ccccc3oc2=O)[C@@H](NC(=O)c2ccccc2)c2cc(OCCCO)ccc2N1C(=O)Cc1ccc(OC)cc1	0.146	-4.64 (inactive)	8.63 (active)	-2.07 (inactive)	0.0709	0.0464	0.151	0.098	0.251	3.12 (inactive)	-0.0051	3.28 (inactive)	-0.825 (inactive)	0.076 (inactive)	-2.29 (inactive)	2.39	-0.224 (inactive)	0.106 (inactive)	0.874	-0.0571
COCCOC(=O)N1C(=O)[C@@]2(c3cc(C#CC4(O)CCCCCC4)ccc31)[C@H](C(=O)NC[C@H](O)c1ccccc1)[C@H]1C(=O)O[C@H](c3ccccc3)[C@H](c3ccccc3)N1[C@@H]2c1ccccc1OCCO	0.393	-5.32 (inactive)	-0.203 (inactive)	-0.464 (inactive)	0.637	0.0393	0.821	0.709	1.9	1.5 (inactive)	0.223	2.13 (inactive)	1.55 (inactive)	-0.535 (inactive)	0.922 (inactive)	0.632	1.82 (inactive)	-0.729 (inactive)	0.85	0.463
